Data as given in PubChem BioAssay AID1929 (Vanderbilt High Throughput Screening Facility, 2009).
Calls of active or inactive are those of the source. No rule for the calls is given here.

target: Muscarinic acetylcholine receptor M3 (Homo sapiens) (UniProt P20309); assay: ACh potency shift at human M3 – cell-based, analogs, calcium, selectivity assay for M4 PAM project, SAR follow-up (AID 1929); details: hM3 cells, ACh CRC fold-shift, calcium mobilization; with ACh 0.1 µM; with compound at fixed dose
Sequence (P20309 whole entry, looked up): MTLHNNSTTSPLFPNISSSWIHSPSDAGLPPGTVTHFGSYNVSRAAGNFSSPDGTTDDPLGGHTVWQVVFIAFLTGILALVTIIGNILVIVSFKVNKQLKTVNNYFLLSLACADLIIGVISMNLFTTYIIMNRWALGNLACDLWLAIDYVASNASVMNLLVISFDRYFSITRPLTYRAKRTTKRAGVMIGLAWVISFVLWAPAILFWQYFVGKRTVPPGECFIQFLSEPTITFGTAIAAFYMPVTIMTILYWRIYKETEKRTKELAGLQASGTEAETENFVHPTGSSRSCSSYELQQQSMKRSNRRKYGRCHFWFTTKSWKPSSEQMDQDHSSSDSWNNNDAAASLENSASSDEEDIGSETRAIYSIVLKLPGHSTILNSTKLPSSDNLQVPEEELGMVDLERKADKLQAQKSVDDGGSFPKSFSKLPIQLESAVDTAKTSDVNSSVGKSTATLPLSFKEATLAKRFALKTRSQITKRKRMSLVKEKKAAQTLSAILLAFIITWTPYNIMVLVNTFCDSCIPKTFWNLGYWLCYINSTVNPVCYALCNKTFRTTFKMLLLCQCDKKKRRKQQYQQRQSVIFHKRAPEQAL

ACh response, % max, inactive:
Cc1cc(OCc2ccncc2)nc2sc(C(=O)NCc3cc(F)ccc3F)c(N)c12 96.3
COc1ccc(CNC(=O)c2sc3nc(OCc4ccncc4)cc(C)c3c2N)cc1 90.1
Cc1cc(OCc2ccncc2)nc2sc(C(=O)NCc3cccc(F)c3F)c(N)c12 94.7
Cc1cc(OCCN2CCOCC2)nc2sc(C(=O)NC(C)(C)C)c(N)c12 96.8
